This note sets out measurements from PubChem BioAssay (EPA / NIEHS).

Molecules are shown by their SMILES. Active and inactive are the calls of the source. How the source made its calls: active means hit-call score of the fitted dose curve at least 0.9, where 1 is the maximum; inactive means score below 0.9.

Read-out in assay [1]: Transforming growth factor beta 1 (TGFb1), TGFB1 (gene 7040)
The experiment in a line: BSK_KF3CT_TGFb1: BioMAP Diversity Plus: KF3CT Assay for Transforming growth factor beta 1 (TGFb1) Biomarker Activity (AID 2283072). The conditions noted are these: primary human keratinocytes with fibroblasts; actives raise or lower the signal. A digest of the protocol: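 ELISA quantifies TGF-b1 at 24 h post-dose in a primary human skin co-culture of keratinocytes and fibroblasts, with gain or loss judged against DMSO. Parallel SRB total-protein staining flags overt cytotoxicity.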

Read-out in assay [2]: C-C motif chemokine 2 (Homo sapiens) (UniProt P13500)
The experiment in a line: BSK_KF3CT_MCP1: BioMAP Diversity Plus: KF3CT Assay for Monocyte Chemoattractant Protein 1 (MCP1/CCL2) Biomarker Activity (AID 2283073). The note with it: primary human keratinocytes with fibroblasts; actives raise or lower the signal. The gist of the method: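 Human keratinocyte–foreskin fibroblast co-culture; MCP-1 measured by ELISA 24 h after dosing. Bidirectional fit vs DMSO; cytotoxicity tracked by SRB total protein in parallel cultures.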

Read-out in assay [3]: Matrix Metallopeptidase 9 (MMP9), MMP9 (gene 4318)
The experiment in a line: BSK_KF3CT_MMP9: BioMAP Diversity Plus: KF3CT Assay for Matrix Metallopeptidase 9 (MMP9) Biomarker Activity (AID 2283074).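 On AC50: MMP9 protein level quantified by ELISA in the co-culture.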 The conditions noted are these: primary human keratinocytes with fibroblasts; actives raise or lower the signal. The gist of the method:
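ELISA read-out of MMP-9 at 24 h post-dosing in a co-culture of human skin keratinocytes and foreskin fibroblasts. Gain or loss of signal was fitted in both directions against DMSO.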

Read-out in assay [4]: E-selectin (Homo sapiens) (UniProt P16581)
In words: BSK_LPS_Eselectin: BioMAP Diversity Plus: LPS Assay for Eselectin Biomarker Activity (AID 2283077). The conditions noted are these: primary human HUVEC with PBMC; actives raise or lower the signal. The gist of the method: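 Human umbilical vein endothelial cells co-cultured with PBMC under LPS stimulation; cell-surface E-selectin measured by ELISA 24 h after dosing. Change in either direction versus DMSO, with SRB total-protein staining in parallel cultures for cytotoxicity.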

Read-out in assay [5]: Interleukin-8 (IL8), CXCL8 (gene 3576)
The experiment in a line: BSK_LPS_IL8: BioMAP Diversity Plus: LPS Assay for Interleukin-8 (IL8) Biomarker Activity (AID 2283078). The conditions noted are these: primary human HUVEC with PBMC; actives raise or lower the signal. The gist of the method:
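Human umbilical vein endothelial cells co-cultured with PBMC, LPS-stimulated, exposed to compound for 24 h. IL-8 quantified by ELISA; fitted in both directions against DMSO, with SRB total-protein staining of parallel cultures for cytotoxicity.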

Assay [6] can be described thus: BSK_LPS_SRB: Viability Assessment in the BioMAP Diversity Plus: LPS Assay (AID 2283079).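 Further: total protein by sulforhodamine B absorbance as a cytotoxicity measure; measured one day after compound addition.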 The note with it: primary human HUVEC with PBMC. A digest of the protocol:
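Co-culture of human umbilical vein endothelial cells and PBMC, read 24 h after dosing. Total protein by 0.1% SRB staining after 10% TCA fixation, absorbance at 560 nm; bidirectional fit against DMSO.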

Read-out in assay [7]: Interleukin-1 alpha (IL1a), IL1A (gene 3552)
In words: BSK_LPS_IL1a: BioMAP Diversity Plus: LPS Assay for Interleukin-1 alpha (IL1a) Biomarker Activity (AID 2283080). The note with it: primary human HUVEC with PBMC; actives raise or lower the signal. The gist of the method:
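Human umbilical vein endothelial cells co-cultured with PBMC and stimulated with LPS; IL-1a measured by ELISA 24 h after dosing. Bidirectional fitting against DMSO; cytotoxicity checked by SRB staining in parallel cultures.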

Read-out in assay [8]: urokinase plasminogen activator (uPA), PLAU (gene 5328)
The experiment in a line: BSK_KF3CT_uPA: BioMAP Diversity Plus: KF3CT Assay for urokinase plasminogen activator (uPA) Biomarker Activity (AID 2283075). The note with it: primary human keratinocytes with fibroblasts; actives raise or lower the signal. The gist of the method:
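Skin co-culture (keratinocytes + foreskin fibroblasts), human primary; 24 h post-dose; uPA by ELISA; gain/loss fit vs DMSO baseline.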

Read-out in assay [9]: CD40, CD40 (gene 958)
The experiment in a line: BSK_LPS_CD40: BioMAP Diversity Plus: LPS Assay for CD40 Biomarker Activity (AID 2283076). The conditions noted are these: primary human HUVEC with PBMC; actives raise or lower the signal. The gist of the method:
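HUVEC plus PBMC co-culture stimulated with LPS; CD40 quantified by ELISA 24 h after compound dosing. Fitting was bidirectional relative to DMSO. SRB staining of parallel cultures flagged overt cytotoxicity.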

Read-out in assay [10]: Monocyte Chemoattractant Protein-1 (MCP1), CCL2 (gene 6347)
In words: BSK_LPS_MCP1: BioMAP Diversity Plus: LPS Assay for Monocyte Chemoattractant Protein-1 (MCP1) Biomarker Activity (AID 2283081). The conditions noted are these: primary human HUVEC with PBMC; actives raise or lower the signal. A digest of the protocol:
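Human umbilical vein endothelial cells co-cultured with PBMC, LPS-stimulated; secreted MCP-1 measured by ELISA 24 h after compound addition. Bidirectional curve fitting against DMSO baseline; SRB total-protein staining in parallel cultures for cytotoxicity.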

E-selectin (Homo sapiens), sequence (P16581 whole entry, looked up): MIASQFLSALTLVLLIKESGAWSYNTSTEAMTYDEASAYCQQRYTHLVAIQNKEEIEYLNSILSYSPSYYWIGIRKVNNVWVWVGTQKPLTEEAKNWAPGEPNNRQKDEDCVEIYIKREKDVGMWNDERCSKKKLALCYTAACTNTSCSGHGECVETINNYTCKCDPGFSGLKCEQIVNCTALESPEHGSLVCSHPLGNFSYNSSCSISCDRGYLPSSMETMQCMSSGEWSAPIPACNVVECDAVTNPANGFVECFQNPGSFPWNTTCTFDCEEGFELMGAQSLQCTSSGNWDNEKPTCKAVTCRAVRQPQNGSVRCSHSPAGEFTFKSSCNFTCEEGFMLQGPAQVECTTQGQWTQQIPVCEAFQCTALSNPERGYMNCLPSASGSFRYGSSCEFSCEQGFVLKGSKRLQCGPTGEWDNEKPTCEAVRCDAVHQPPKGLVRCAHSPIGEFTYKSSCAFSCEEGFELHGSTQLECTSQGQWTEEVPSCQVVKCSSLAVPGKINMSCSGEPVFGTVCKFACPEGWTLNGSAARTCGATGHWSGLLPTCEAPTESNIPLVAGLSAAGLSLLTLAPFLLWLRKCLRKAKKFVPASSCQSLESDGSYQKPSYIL

Consider `CCOC(N)=O`, for which the outcome in [1], in [2], in assay [3], in [4], in assay [5] and in [6] was inactive. Also, the result in assay [7] was inactive.

With `CCCCCCCCCCCCCCCCOS(=O)(=O)O`, the half-maximal activity concentration (AC50) in [1] was 17.4 µM (active); in [3] it was 18.5 µM (active); in assay [8], 15.6 µM (active). Further, the outcome in [9], in assay [4], in assay [6], in [7] and in assay [10] was inactive.

As to `CCCCCCCC/C=C\CCCCCCCC(=O)OC[C@@H](O)[C@H]1OC[C@H](O)[C@H]1O`, the result in assay [1], in [2], in assay [3], in assay [4], in assay [6] and in assay [7] was inactive.

With `CC(=O)c1ccccc1`, the outcome in [1], in assay [3], in assay [8], in assay [4], in assay [5] and in [6] was inactive. Moreover, the result in assay [7] and in assay [10] was inactive.

For `O=C(O)c1cccc(C(=O)O)c1`, the outcome in [1], in assay [3], in [8], in assay [9], in assay [4] and in [6] was inactive. In addition, in [7], the result was inactive.

Consider `OCCOCCOCCO`, for which the outcome in [1], in assay [3], in assay [8], in assay [9], in assay [4] and in assay [5] was inactive. Also, the outcome in assay [6], in assay [7] and in [10] was inactive.

Take `O=C(O)[C@H](O)[C@@H](O)C(=O)O`: the result in assay [1], in [3], in assay [8], in assay [4], in assay [5] and in assay [6] was inactive. In addition, the outcome in [7] and in assay [10] was inactive.

`Cn1cc[nH]c1=S`: the outcome in assay [1], in assay [2], in assay [3], in assay [4], in assay [6] and in [7] was inactive.

As for `O=C(O)c1cccc(C[C@@H]2COc3ccc(OCc4nc5cc(F)ccc5s4)cc3[C@@H]2O)c1`, the outcome in assay [1], in assay [2], in assay [3], in assay [4], in assay [5] and in assay [6] was inactive. Besides, the outcome in [7] was inactive.

Take `CC[C@H](C)C(=O)O[C@H]1C[C@H](O)C=C2C=C[C@H](C)[C@H](CC[C@@H](O)C[C@@H](O)CC(=O)O)[C@H]21`: the outcome in [1], in assay [3], in [8], in assay [9], in assay [4] and in assay [5] was inactive. The result in [6], in assay [7] and in assay [10] was inactive.

`CCc1ccc(O)c(C(C)(C)C)c1`: the AC50 is 33.5 µM (active) in assay [1], 36.8 µM (active) in [2], 34.7 µM (active) in [3] and 32 µM (active) in assay [6]. Further, the result in assay [4], in [5], in [7] and in [10] was inactive.

`O=C(NO)C1(NS(=O)(=O)c2ccc(Oc3ccc(F)cc3)cc2)CCOCC1`: the outcome in [1], in assay [3], in assay [8], in assay [4], in assay [5] and in [6] was inactive. Besides, the outcome in assay [7] and in [10] was inactive.

On to `CCCCOC(=O)c1ccccc1`, for which the result in assay [1], in assay [2], in assay [3], in [4], in assay [6] and in assay [7] was inactive. The outcome in [10] was inactive.

For `CCCOc1ccc(S(=O)(=O)N2CCN(CC)CC2)cc1-c1nc2c(CC)n(Cc3ccccn3)nc2c(=O)[nH]1`, the outcome in [1], in assay [3], in assay [8], in [4], in assay [5] and in assay [6] was inactive. Moreover, the outcome in [7] and in assay [10] was inactive.

In the case of `CCCCN1C(=O)[C@@H]([C@H](O)C2CCCCC2)NC(=O)C12CCN(Cc1ccc(Oc3ccc(C(=O)O)cc3)cc1)CC2`, the result in [1], in [3], in assay [8], in [9], in [4] and in assay [6] was inactive. Further, the outcome in assay [7] was inactive.

On to `CCCCCCCC1CCC(=O)O1` (configuration not stated), for which the outcome in assay [1], in assay [3], in assay [8], in [4], in assay [5] and in [6] was inactive. In addition, the result in [7] was inactive.

Consider `COCc1nnc(-c2ccc[n+]([O-])c2)n1-c1c(Cl)c(Cl)cc2[nH]c(=O)c(=O)[nH]c12`, for which the outcome in assay [1], in [2], in [3], in assay [4], in [6] and in [7] was inactive. Also, the outcome in assay [10] was inactive.

On to `COS(C)(=O)=O`, for which the outcome in assay [1], in [3], in assay [9], in assay [4], in assay [5] and in assay [6] was inactive. Besides, the outcome in assay [7] and in assay [10] was inactive.

As to `C[C@]12C=CC(=O)C=C1CC[C@H]1[C@@H]3C[C@@H](O)[C@](O)(C(=O)CO)[C@@]3(C)C[C@H](O)[C@@]12F`, the result in assay [1], in assay [3], in assay [4], in assay [5], in assay [6] and in [7] was inactive. The outcome in assay [10] was inactive.

As to `NC(N)=O`, the result in assay [1], in [3], in assay [9], in [4], in assay [6] and in assay [7] was inactive. Further, in assay [10], the outcome was inactive.

In the case of `Cc1nccn1-c1ccc(Sc2cccc(C3(C(N)=O)CCOCC3)c2)cc1`, the result in [1], in assay [9], in assay [4], in assay [5], in [6] and in assay [7] was inactive. Further, the result in [10] was inactive. Also, the concentration at half-maximal activity (AC50) in assay [3] was 20 µM (active).
